Usually AC50 stands for the midpoint of the concentration-response curve, whichever way the signal moves.

Some structures have more than one record in an assay (separate samples or runs), and their calls can disagree. Activity calls are given as the source filed them. Rule for the calls: active = hit-call score of the fitted dose curve at least 0.9, where 1 is the maximum; inactive = score below 0.9.

The results in this text go back to PubChem BioAssay (EPA / NIEHS).

The assay in a line: ATG_VDRE_CIS: Attagene CIS-FACTORIAL HepG2 Assay for human Vitamin D Receptor Element (VDRE) (AID 2282968). The following applies: HepG2 VDRE cis-reporter transcription, actives raise or lower the signal. How it is done:
ATG_CIS is a cell-based, multiplexed-readout assay that uses HepG2, a human liver cell line, with measurements taken at 24 hours after chemical dosing in a 24-well plate.ATG_VDRE_CIS is one of 52 assay component(s) measured or calculated from the ATG_CIS assay. It is designed to make measurements of mRNA induction, a form of inducible reporter, as detected with fluorescence intensity signals by Reverse transcription polymerase chain reaction (RT-PCR) and Capillary electrophoresis technology.Data from the assay component ATG_VDRE_CIS was analyzed into 1 assay endpoint. This assay endpoint, ATG_VDRE_CIS, was analyzed with bidirectional fitting relative to DMSO as the negative control and baseline of activity. Using a type of inducible reporter, measures of mRNA for gain or loss-of-signal activity can be used to understand the reporter gene at the transcription factor-level as they relate to the gene VDR. Furthermore, this assay endpoint can be referred to as a primary readout, because this assay has produced multiple assay endpoints where this one serves a reporter gene function. To generalize the intended target to other relatable targets, this assay endpoint is annotated to the nuclear receptor intended target family, where the subfamily is non-steroidal.
Human liver HepG2 cells are transiently transfected with multiple reporter transcription units (MRTUs) in 6-well plates using FuGene 6 reagent (Roche; 3 ml FuGene/1 mg DNA). The MRTU constructs are regulated by a cis-regulating element (promoter). […] A major difference between the CIS and TRANS system is that in CIS activities of endogenous TFs are measured, whereas the TRANS assay evaluates changes in activities of exogenous, chimeric NR-Gal4 proteins. […] At the end of 24 hour incubation, total RNA was isolated using TriZol reagent (Invitrogen). The isolated RNA is then reverse-transcribed using oligo(dT) primer and Mo-MLV reverse transcriptase (Invitrogen) with DNAse I (Ambion) treatment for 30 min. The one-tenth of the produced cDNA was amplified by PCR using Taq DNA polymerase (Invitrogen) and two reporter sequence-specific primers. The PCR products were fluorescently labeled by primer extension with 6-arboxyfluorescein (6-FAM) 5'-labeled reporter sequence-specific primer (2 min at 95 C, 20 s at 68 C and 10 min at 72 C) and these products were digested with 5U of HpaI (New England Biolabs) for 2h at 37 C. The fragments were purified using Qiaquick PCR columns (Qiagen), analyzed on an ABI 3130xL genetic analyzer (Applied Biosystems) with peak positions identified by using a set of X-rhodamine (ROX)-labeled MapMarker1000 molecular weight standards (BioVentures). The raw capillary electrophoresis data was processed using Attagraph software (Attagene).
As for `CC12CC1(C)C(=O)N(c1cc(Cl)cc(Cl)c1)C2=O` (stereo not given), the half-maximal activity concentration (AC50) is 8.04 µM (active) and the outcome was inactive. Take `CN(CCCC(=O)c1cccnc1)N=O`: the molecule was called inactive. The same measure, in the same setting: to `CCCCOCCOC(C)=O` belongs “inactive”. For `O=C(O)Cc1ccccc1`, the molecule was called inactive. As for `CCCCCCCCc1ccc(O)cc1`, the call was inactive and the AC50 was 18.9 µM (active). For `O=P(O)(O)CN(CP(=O)(O)O)CP(=O)(O)O`, the result was inactive.

For `CCC[CH2][Sn]([CH2]CCC)([CH2]CCC)[O]C(=O)c1ccccc1`, the concentration at half-maximal activity (AC50) was 0.137 µM (active). Regarding `CCC(C)(C)c1ccc(O)c(C(C)(C)CC)c1`, the concentration at half-maximal activity (AC50) was 15.9 µM (active). Take `Fc1ccc(C2(Cn3cncn3)OC2c2ccccc2Cl)cc1` (stereo not given): the concentration at half-maximal activity (AC50) was 12.3 µM (active). Take `Nc1ncc([N+](=O)[O-])s1`: the result was inactive. `ClC1=C(Cl)[C@]2(Cl)[C@H]3[C@H]([C@H]4C=C[C@H]3C4)[C@@]1(Cl)C2(Cl)Cl`: the molecule was called inactive. Same read-out and setting: the result for `Nc1ccc(N=Nc2ccc(-c3ccc(N=Nc4c(S(=O)(=O)O)cc5cc(S(=O)(=O)O)c(N=Nc6ccccc6)c(O)c5c4N)cc3)cc2)c(N)c1` reads “inactive”.

In the case of `Nc1cccc(Cl)c1`, the outcome was inactive. `O=C/C=C/c1ccccc1`: the AC50 was 45.5 µM (active). For the molecule `COP(=S)(OC)Oc1c(Cl)cc(C)cc1Cl`, the half-maximal activity concentration (AC50) was 7.7 µM (active). With `COc1ccccc1OC`, the molecule was classed as inactive.

For the molecule `O=[N+]([O-])c1ccc2c3c(cccc13)CC2`, the AC50 was 11.5 µM (active). With `CC(=O)[O][Hg][c]1ccccc1`, the half-maximal activity concentration (AC50) is 3.71 µM (active).

With `COP(=S)(OC)Oc1ccc(Sc2ccc(OP(=S)(OC)OC)cc2)cc1`, the AC50 was 9.75 µM (active).

Regarding `C=CC(=O)N(C)C`, the molecule was called inactive. Turning to `CC(C#N)CCC#N` (stereo not given), the call was inactive. As to `ClCc1ccccn1`, the molecule was classed as inactive. As to `O=[N+]([O-])c1c(Cl)c(Cl)cc(Cl)c1Cl`, the outcome was inactive. Still for that read-out and setting: the result for `C[C@]12CC[C@H](O)CC1=CC[C@@H]1[C@@H]2CC[C@]2(C)C(=O)CC[C@@H]12` reads “inactive”; that for `CCC1(c2ccc(N)cc2)CCC(=O)NC1=O` (stereo not given), “inactive”.

Take `CCOP(=S)(OCC)Oc1nc(Cl)c(Cl)cc1Cl`: the AC50 was 5.83 µM (active). On to `CC(=O)c1cc(C(C)(C)C)cc2c1CCC2(C)C`, for which the AC50 was 25.6 µM (active).

On to `COC[C@H](C)N(C(=O)CCl)c1c(C)csc1C`, for which the AC50 is 47.3 µM (active). As for `N#CN=C(N)N`, the molecule was called inactive.

For `CCC(=O)c1ccccc1`, the molecule was called inactive. `CCOP(=S)(OCC)SCSP(=S)(OCC)OCC`: the half-maximal activity concentration (AC50) is 1.32 µM (active).

As for `O=C1C2(Cl)C3(Cl)C4(Cl)C(Cl)(Cl)C5(Cl)C3(Cl)C1(Cl)C5(Cl)C24Cl` (stereo not given), the molecule was classed as inactive and the AC50 was 13.1 µM (active).

As to `O=C(OC1CCCCC1)c1ccccc1C(=O)OC1CCCCC1`, the half-maximal activity concentration (AC50) is 2.82 µM (active). For the molecule `NC(=S)Nc1ccccc1`, the call was inactive.

In the case of `c1cc[c]([Hg][c]2ccccc2)cc1`, the half-maximal activity concentration (AC50) is 27.3 µM (active). On to `Oc1cccc2cccnc12`, for which the half-maximal activity concentration (AC50) is 67.9 µM (active) and the outcome was inactive.
